# Source: the supplement of paper PMC6555819
# Test system: VDR:RXRa (NR concentration 270 nM, RXRa partner concentration 90 nM)
# Experiment: PBM binding z-score (relative to random genomic background probes); higher = stronger binding; sequences stand for … in GC…GCGATTGACAGCGTAGAATGAAGG
# Description: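 Protein-binding microarray (Agilent 4x180K custom design, double-stranded 60-nt probes: 5' GC cap, 34-nt variable region, 24-nt constant primer region; full probe sequence given). Purified or IVT nuclear receptor:RXRα heterodimers (3:1 NR:RXRα, mostly 270:90 nM) or homodimers were incubated for 1 h in PBS with 2% milk and no ligand, then detected with Alexa488 antibodies. Fluorescence from o1-orientation probes (~5 replicates averaged) was converted to z-scores against 500 random hg19 background probes. Variable regions are seed direct-repeat (DR0–DR5) sites, all their single-nucleotide variants and half-site ablations.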
row,Sequence,PBM binding z-score
1,ATATGTAGGTTAGCTGGGTTCATTCAGACTAGGC,6.4
2,CCTCGGAGGACAACAGGAGGTCAGAGCAGCCAGA,1.94
3,GCGACTGGGGTATCAGCAGGTTACCATAACTTAA,-0.202
4,CCTACTGGGCCATCAGGTCATTGAAATCAACGTT,1.28
5,ACGTACGGGTCAACGAGGTTATAGCACGCGTATA,7.49
6,TCAAACAGGTGAAGGTAACTCAGGTACGCAGTCG,1.13
7,ACTAGCAGGCCAAGTTTGGGTCACTCAGACAAAG,0.43
8,ACAGACAGGTGAGTGGAGGTAACTCAGCTGGACG,-0.0789
9,TAGCCTAGGTCAGGGGCCAGTATACCACGCGAAC,0.706
10,AGTCAAAGTTCAGGACGAGGTAGCGTAAAGCACG,2.43
11,CCTTACGTGTCAAGGTTATAGCACGGGTGGTACG,0.738
12,GCTGCTAGGTCAGGTTGGTCAGCTGACGGGTACG,0.533
13,GGAACGTGGGCAAAGTTGATAGCATCTGTCGACG,-0.399
14,TAGCCTAGGTCAGAACGGGCCAGTATACGCTATA,0.299
15,AGTCAAAGTTCATCTACGTAACGTAAGATATGCT,4.77
16,GCGTACGGGTCAAAGGTTATAGCATGAATAGAAT,5.59
17,CGTCCAAGGTGAGCAGGTCAGTGAAAGCGACGTG,0.0617
18,GCTTGTTGGTCAGTAAAAGGTCACACACCGGTCG,3.86
19,ACTAGCATGCCAAGTTTGGGTCACTCAAACAAAG,0.531
20,GGAACGAGGGCACAGTTGATAGCATCTGTCGACG,0.453

row,Sequence,PBM binding z-score
1,AGAGACAGGTGAGTGAAGGTAACTCAGCTGGACG,-0.141
2,TCGAGTACGTTAGGGGCATTCAGAATGGCGTCGA,2.6
3,CCGACTGGGGCATGAGGTTACCATAAGCCAGCCC,-0.146
4,GCTTGTAGATCGAGGTTAAGAAAGACTAAGCTAA,0.413
5,ATCTCGAGGTAAAGTTCAGTGAAAGATCGATAGA,1.64
6,ATCTCTAGGTAACAAGTTCAGTGCAAGAGAGGAC,1.79
7,CCGAGTAGGTTATGGGGCGTTCAGGCAACGGTGA,0.0035
8,GCAGACATGTGAAACGCAGGTAACTCAGGGTGGC,-0.478
9,CGAACGAGGGCATGAGTTGTTAGCAAATGCCGAT,0.896
10,ATCTCTAGGTAACCAAGTTCAGTGAATGCCGAAC,4.23
11,CCTCCTAGGTCAATGGTCAGCTAAAGCAGCTCGC,1.29
12,TCTTGTGGATCAATAGAGGTTAAGAAAGTGCGCT,1.73
13,TCTCGGAGGACACGAAGGTCGGAGCTTTCCAGAG,0.528
14,CAGAGTAGGTTATGGGGCATTCAGGCAACGGTGA,0.214
15,CCTATTAGTTGACCCTAAGGGCAACCGAAGCTCG,3.74
16,ATCGAAATGTCGAGGTGAGTATAGAGAAAGGGAA,-0.253
17,CGACCTAGGTCATCCAGGACAGTGAATACATTGA,4.85
18,AGTCAAAGTTCCGGACGAGGTAACGTAAAGCACG,-0.357
19,CCTCGGAGGACAACAGCAGGTCAGAGCTGCCAGA,0.333
20,CCAGACAGGCGAAAGGTAACTCAGTCTGGTACGC,-0.255
